Shown are actives, neighbours in structure and some others; about 2.8% of the full set was active somewhere.
SENP8 block-1: inhibitors of human SENP8 protease | Q96LD8 | purified SENP8, Z-RLRGG-aminoluciferin cleavage, luminescence | inhibition, % at 10 µM | 330,000 tested, 1.2% active | AID 2540; in the data active = inhibition above about 50%
HSP90 refold inh: inhibitors of HSP90 luciferase refolding in rabbit reticulocyte lysate; luciferase refolding luminescence, 3 h; inhibition, % at 5.6 µM; 290,000 tested, 0.91% active; AID 1789;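 active = inhibition above the screen-wide mean plus 3 SD, computed separately per campaign, cut at about 16% in these data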;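 note: inhibitors lower the luminescence because luciferase stays unfolded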
SENP8 block-2: inhibitors of human SENP8 protease | 360,000 tested, 0.64% active | inhibition, % at 20 µM | recombinant SENP8, Nedd8 substrate fluorescence | AID 602440; in the data active = inhibition mostly above about 40%, no sharp cut-off; inactive = mostly below about 27%
SENP6 inh: inhibitors of human SENP6 protease. Q9GZR1. Recombinant SENP6 catalytic domain, aminoluciferin luminescence. inhibition, % at 10 µM. 330,000 tested, 1.8% active;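 active = inhibition above about 50% at the single tested dose, limit read from the data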
Platelet DG rel: platelet dense granule release activity. human platelet-rich plasma, SFLLRN dense granule ATP release, luminescence. inhibition, %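 (compounds screened at 7.5 µM in platelet-rich plasma)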. 300,000 tested, 0.22% active. AID 1663;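 active = mean replicate score, as percent of positive control, at or above 50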
SENP7 block: blocks the human protease SENP7; Q9BQF6; recombinant SENP7, Z-RLRGG-aminoluciferin luminescence, 40 min; inhibition, % at 5 µM; 330,000 tested, 1.5% active;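 active = inhibition above about 50% at the single test dose, limit read from the data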
HSP90 inh confirm: HSP90 inhibition, confirmation assay | shares compounds with HSP90 refold inh | rabbit reticulocyte lysate, luciferase refolding luminescence, 3 h | inhibition, % at 5.9 µM | 2,300 tested, 64% active | AID 1846; in the data active = inhibition above about 18%
FLuc counter: blocks native firefly luciferase in HSP90 counter-screen; shares compounds with HSP90 refold inh; purified native firefly luciferase, luminescence; 2,300 tested, 48% active; AID 1847; inhibition, % at 5.9 µM;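 active = inhibition above the mean inhibition of all tested sample wells plus 3 SD, cut at about 10% in these data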
Target sequence (P08659 whole entry, looked up): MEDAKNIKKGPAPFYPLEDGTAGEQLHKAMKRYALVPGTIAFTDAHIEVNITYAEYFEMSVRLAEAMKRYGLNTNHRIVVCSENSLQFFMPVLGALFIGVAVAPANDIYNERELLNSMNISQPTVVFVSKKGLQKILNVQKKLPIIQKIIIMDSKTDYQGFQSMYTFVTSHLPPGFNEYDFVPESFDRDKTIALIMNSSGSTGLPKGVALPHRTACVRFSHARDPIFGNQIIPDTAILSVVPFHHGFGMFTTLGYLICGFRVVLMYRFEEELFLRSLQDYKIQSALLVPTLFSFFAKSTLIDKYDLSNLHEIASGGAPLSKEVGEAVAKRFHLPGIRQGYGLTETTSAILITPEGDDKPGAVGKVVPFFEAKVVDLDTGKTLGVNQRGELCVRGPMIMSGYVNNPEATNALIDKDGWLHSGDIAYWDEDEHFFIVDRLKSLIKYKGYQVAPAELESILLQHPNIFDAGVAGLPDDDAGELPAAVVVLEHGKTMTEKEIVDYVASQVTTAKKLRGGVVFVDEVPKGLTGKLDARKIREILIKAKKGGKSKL
Hits are given with their value; - = inactive; . = no result given.

SMILES | SENP8 block-1 | HSP90 refold inh | SENP8 block-2 | SENP6 inh | Platelet DG rel | SENP7 block | HSP90 inh confirm | FLuc counter
O=C(NC12CC3CC(CC(C3)C1)C2)c1cc(F)c(F)c(F)c1F | - | - | - | - | - | - | . | .
Cc1ccc(N2C(=O)CC(N3CCN/C3=C3\CC/C(=C\c4ccccc4)C3=O)C2=O)cc1 (stereo unspecified) | - | 18 | - | - | - | - | - | -
CCOc1ccc(C(=O)Nc2nc3ccccc3[nH]2)cc1OCC | - | - | - | - | - | - | . | .
COc1ccc(NC(=S)NC(NC(=O)c2cccc3ccccc23)C(Cl)(Cl)Cl)c([N+](=O)[O-])c1 (stereo unspecified) | - | - | - | - | - | - | . | .
Cc1ccsc1C(=O)Nc1nc2ccccc2[nH]1 | 95 | 22 | - | 99 | 100 | 98 | 38 | 29
CC(C)Nc1ncnc2c1ncn2[C@H]1CN(Cc2ccccc2)C[C@@H](CO)O1 | . | . | - | . | . | . | . | .
Cc1c(CC(=O)NCCCC(=O)O)c(=O)oc2cc3c(cc12)CCC(C)(C)O3 | - | 23.8 | - | - | - | - | 36.0 | -
c1cc2c(cc1Nc1nc(-c3ccc4c(c3)OCO4)cs1)OCCO2 | - | 37 | - | - | - | - | 23 | -
CC1CCCN(C(=O)CN2C(=O)CSc3ccc(S(=O)(=O)N4CCOCC4)cc32)C1 (stereo unspecified) | - | - | - | - | - | - | . | .
Cc1cc(Br)cnc1NC(=S)Nc1ccc(F)cc1F | - | - | - | - | - | - | . | .
CCCc1cc(=O)oc2cc(OCc3ccc(C(=O)O)o3)ccc12 | - | 23 | - | - | - | - | 18 | -
CN(C)c1ccc(NC(=S)c2ccccn2)cc1 | . | 66 | - | . | - | . | 94 | 90
O=C(O)c1ccc2c(c1)C(=O)N(c1ccc([N+](=O)[O-])cn1)C2=O | - | - | - | - | - | - | . | .
Cc1noc(C)c1COC(=O)c1ccc2c(c1)OCO2 | - | - | - | - | - | - | . | .
COc1ccc(N(CC(=O)NCc2ccc(F)cc2)C(=O)Cn2nnc(-c3ccc(C)o3)n2)cc1OC | - | 49 | - | - | - | - | - | -
N#C/C(=C\Nc1ccc2c(c1)OCCO2)c1nc(-c2ccccc2)cs1 | - | - | - | - | - | - | . | .
CC(C)c1ccc(NC(=O)CN(C)C2=NS(=O)(=O)c3ccccc32)cc1 | . | . | - | . | . | . | . | .
COc1ccc(S(=O)(=O)N2CCOC2CNC(=O)C(=O)NCCN2CCOCC2)cc1 (stereo unspecified) | - | - | - | - | - | - | . | .
O=C(O)c1ccc(/C=C2\SC(=S)N(NC(=O)c3ccccc3[N+](=O)[O-])C2=O)cc1 | - | - | - | - | - | - | . | .
CCOC(=O)C1CCCN(C(=O)c2sc3nc(-c4ccc(OC)cc4)cn3c2C)C1 (stereo unspecified) | - | 46.4 | - | - | - | - | 45.4 | -
[O-]/[N+](=C\c1ccncc1)c1ccc(Br)cc1 | - | 31 | - | - | - | - | 97 | -
O=C(O)c1ccccc1NC(=O)c1cc2ccccc2oc1=O | - | 23 | - | - | - | - | - | -
Cc1ccc(NCC(O)C(O)C(O)CO)c(N=Nc2ccccc2)c1C (stereo unspecified) | - | 23.9 | - | - | - | - | - | -
COc1ccccc1Nc1nc(-c2sc(N)nc2C)cs1 | - | 31.0 | - | - | - | - | - | -
C[C@@H]1CN([C@@H](C)CO)C(=O)CCCn2nncc2CO[C@H]1CN(C)Cc1ccccc1 | . | . | - | . | . | . | . | .
SMILES | SENP8 block-1 | HSP90 refold inh | SENP8 block-2 | SENP6 inh | Platelet DG rel | SENP7 block | HSP90 inh confirm | FLuc counter
COc1ccc(-c2cn3c(C)c(C(=O)NCCN4CCOCC4)sc3n2)cc1 | - | 72.7 | - | - | - | - | 69.0 | -
Cc1ccc(C(=O)Nc2ccc(OCc3ccccc3)cc2)s1 | - | - | - | - | - | - | . | .
O=C1C(c2c(O)[nH]c3ccccc23)=Nc2ccccc21 | - | - | - | - | - | - | . | .
O=C1/C(=C/c2ccc(O)c(O)c2)SC(=S)N1Nc1ccccc1 | . | - | - | . | - | . | . | .
NC(=O)c1ccc(NC(=O)CSc2nnc(-c3cccnc3)n2Cc2ccco2)cc1 | - | - | - | - | - | - | . | .
CC(C)(C)NC(=S)Nc1ccc(Br)cc1 | - | - | - | - | - | - | . | .
CCCCc1cc(=O)oc2cc(C)cc(OCC(=O)NC(Cc3ccc(Cl)cc3)C(=O)O)c12 (stereo unspecified) | - | - | - | - | - | - | . | .
N=c1sccn1CC(=O)Nc1ccc([N+](=O)[O-])cc1Cl | - | 21 | - | - | - | - | - | -
CCCNC(=O)Nc1nc2ccccc2s1 | - | 20.8 | - | - | - | - | - | -
CN(C)c1ncccc1-c1nc2ccccc2s1 | - | - | - | - | - | - | . | .
CCN(CC)c1ccc(C2NC(=O)c3ccccc3N2)cc1 (stereo unspecified) | . | . | - | . | . | . | . | .
COc1cc(C(=O)Nc2nc3ccccc3[nH]2)ccc1OC(F)F | - | - | - | - | - | - | . | .
CCOC(=O)C1(C)C=C(Nc2ccc(OC)cc2)C(=O)N1c1ccc(OC)cc1 (stereo unspecified) | - | - | - | - | - | - | . | .
COc1cc(/C=N/NS(=O)(=O)c2ccc3ccccc3c2)ccc1OCc1ccc(C(=O)O)cc1 | - | 51 | - | - | - | - | - | -
Cc1nn(-c2ccccc2)c2sc(-c3n[nH]c(=S)o3)cc12 | - | 19 | - | - | - | - | - | -
Cc1cccnc1NC(=O)CN1C(=O)COc2ccc(Cl)cc21 | - | 18 | - | - | - | - | - | -
NC(CSC(c1ccccc1)(c1ccccc1)c1ccc2c(c1)OCO2)C(=O)O (stereo unspecified) | . | . | - | . | . | . | . | .
Cc1nc(N)sc1-c1csc(NCc2ccccc2)n1 | - | 56.4 | - | - | . | - | - | -
COCCn1c(SC(C)C(=O)NCC2CCCO2)nc2scc(-c3ccc(F)cc3)c2c1=O (stereo unspecified) | - | . | - | - | - | - | . | .
C[n+]1cccc(C2C(C#N)=C(N)Oc3c2ccc2ccccc32)c1 (stereo unspecified) | - | 18 | - | - | - | - | - | -
C=CCn1c(C)cc(C(=O)CSc2nc3ccccc3[nH]2)c1C | - | 32 | - | - | - | - | 62 | 63
Cc1cccc(C(=O)O[C@H]2[C@H](C)NS(=O)(=O)[C@H]3CC4C=C[C@]23O4)c1 | - | . | - | - | . | - | . | .
O=C(Cn1c(=O)n(Cc2ccc(F)cc2)c(=O)c2ccccc21)NCC1CCCO1 (stereo unspecified) | - | 18 | - | - | - | - | - | -
O=C(C1=C[C@H](c2csc3ccccc23)C[C@H](OCCCCO)O1)N1CCN(Cc2ccc3c(c2)OCO3)CC1 | - | 19 | - | - | - | - | - | -
COc1cc(CC(=O)OCC(=O)N2C(C)CCCC2C)cc(OC)c1OC (stereo unspecified) | - | - | - | - | - | - | . | .
Nc1ccc(-c2cnc(-c3ccc(N)cc3)nc2)cc1 | - | 21 | - | - | - | - | 26 | 19
CSc1nnc(-c2ccc(F)cc2)o1 | - | - | - | - | - | - | . | .
NC(=S)N/N=C/c1ccc(C23CC4CC(CC(C4)C2)C3)cc1 | - | 24 | . | - | - | - | - | -
CN(C)C1=NC(=O)/C(=C\c2ccccc2)S1 | - | 38 | - | - | - | - | - | -
